Test in all cases: DAPPL (digital affinity profiling via proximity ligation, sequencing); 10 mM Tris-HCl pH 7.5, 50 mM NaCl, 1 mM DTT, 4% glycerol, room temperature, 30 min; GST-TFs on glutathione beads, 16-mer random dsDNA library, 0.1% formaldehyde crosslink after washing; high values mean tight binding
The target in one test is T1, FEV (Homo sapiens, UniProt Q99581 1-238).
T1 sequence: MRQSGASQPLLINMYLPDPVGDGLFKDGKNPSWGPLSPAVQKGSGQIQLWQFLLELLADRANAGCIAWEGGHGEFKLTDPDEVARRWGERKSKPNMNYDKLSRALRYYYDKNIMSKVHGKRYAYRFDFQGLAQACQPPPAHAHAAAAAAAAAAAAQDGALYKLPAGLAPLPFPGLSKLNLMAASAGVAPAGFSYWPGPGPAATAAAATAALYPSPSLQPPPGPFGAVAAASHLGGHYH
To be noted: protein: recombinant; tags: N-terminal GST; dsDNA, one strand shown. Summed up: (§1)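 In yeast, human transcription factors were expressed with a GST fusion, then pulled down on glutathione beads and given DNA barcodes. Pooled with a tag-only sample, they were exposed to 200 nmole of a 16-mer random double-stranded DNA library (Tris/NaCl/DTT/glycerol buffer, room temperature, 30 min), washed, crosslinked with 0.1% formaldehyde, proximity-ligated using BsaI/T4 ligase for 1 h at 37 °C, PCR-amplified and read on an Illumina NextSeq500. Each hexamer's frequency of reads for a factor, divided by the matching frequency for the tag-only sample, gives the binding signal.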

In the next test the target is ETV5 (Homo sapiens, UniProt P41161 1-510). To be noted: protein: recombinant; tags: N-terminal GST; dsDNA, one strand shown. Summed up: as §1
For the next test, the target named is HSF1 (Homo sapiens, UniProt Q00613 1-529). To be noted: protein: recombinant; tags: N-terminal GST; chain copies: 3; dsDNA, one strand shown. Summed up:
as §1

Another test has as its target T2, SPIC (Homo sapiens, UniProt Q8N5J4 1-248).
T2 sequence: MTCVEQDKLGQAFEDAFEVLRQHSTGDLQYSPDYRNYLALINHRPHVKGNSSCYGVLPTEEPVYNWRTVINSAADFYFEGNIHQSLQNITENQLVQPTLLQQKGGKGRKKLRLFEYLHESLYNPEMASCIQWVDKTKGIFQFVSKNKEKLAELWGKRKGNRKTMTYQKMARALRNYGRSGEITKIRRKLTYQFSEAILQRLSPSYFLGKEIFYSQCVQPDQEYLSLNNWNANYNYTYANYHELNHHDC
To be noted: protein: recombinant; tags: N-terminal GST; dsDNA, one strand shown. An outline of the steps: as §1

In the next test the target is ELF4 (Homo sapiens, UniProt Q99607 1-663). To be noted: protein: recombinant; tags: N-terminal GST; dsDNA, one strand shown. An outline of the steps:
as §1

The next test concerns the target T3, ELK4 (Homo sapiens, UniProt P28324-2 1-405).
T3 sequence: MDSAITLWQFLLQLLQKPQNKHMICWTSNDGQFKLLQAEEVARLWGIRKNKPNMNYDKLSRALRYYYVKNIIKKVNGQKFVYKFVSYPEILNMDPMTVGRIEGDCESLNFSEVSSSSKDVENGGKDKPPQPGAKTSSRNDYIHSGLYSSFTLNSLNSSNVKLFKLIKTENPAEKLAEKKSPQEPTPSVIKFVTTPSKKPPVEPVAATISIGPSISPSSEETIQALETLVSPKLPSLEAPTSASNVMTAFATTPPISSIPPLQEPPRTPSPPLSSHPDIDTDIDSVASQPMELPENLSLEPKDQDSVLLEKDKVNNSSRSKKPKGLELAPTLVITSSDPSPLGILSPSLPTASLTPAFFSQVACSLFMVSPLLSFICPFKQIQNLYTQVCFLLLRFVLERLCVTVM
To be noted: protein: recombinant; tags: N-terminal GST; dsDNA, one strand shown. Summed up:
as §1

For the next test, the target named is T4, ETV2 (Homo sapiens, UniProt O00321 1-342).
T4 sequence: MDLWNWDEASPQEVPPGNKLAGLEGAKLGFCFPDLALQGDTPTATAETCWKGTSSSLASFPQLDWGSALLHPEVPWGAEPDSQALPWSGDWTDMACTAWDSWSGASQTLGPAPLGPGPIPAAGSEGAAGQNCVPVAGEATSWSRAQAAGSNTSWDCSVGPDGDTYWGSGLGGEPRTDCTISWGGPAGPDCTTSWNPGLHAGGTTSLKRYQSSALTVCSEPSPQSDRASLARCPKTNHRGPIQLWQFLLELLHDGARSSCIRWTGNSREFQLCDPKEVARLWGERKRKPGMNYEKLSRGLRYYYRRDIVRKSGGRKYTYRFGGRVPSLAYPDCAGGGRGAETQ
To be noted: protein: recombinant; tags: N-terminal GST; dsDNA, one strand shown. Summed up: as §1

A further test deals with T5, ELF3 (Homo sapiens, UniProt P78545 1-371).
T5 sequence: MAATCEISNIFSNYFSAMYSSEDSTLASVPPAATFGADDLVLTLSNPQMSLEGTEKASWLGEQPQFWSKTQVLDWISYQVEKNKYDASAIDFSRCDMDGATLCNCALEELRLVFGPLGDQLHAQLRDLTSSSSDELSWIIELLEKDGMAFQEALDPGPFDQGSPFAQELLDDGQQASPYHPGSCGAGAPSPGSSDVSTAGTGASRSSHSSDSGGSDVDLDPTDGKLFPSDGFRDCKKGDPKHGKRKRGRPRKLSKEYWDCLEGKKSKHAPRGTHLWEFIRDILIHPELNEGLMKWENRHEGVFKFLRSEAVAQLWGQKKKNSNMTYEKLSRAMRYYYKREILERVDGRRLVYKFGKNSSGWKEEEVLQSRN
To be noted: protein: recombinant; tags: N-terminal GST; dsDNA, one strand shown. Summed up:
as §1

A further test addresses CRX (Homo sapiens, UniProt O43186 1-299). To be noted: protein: recombinant; tags: N-terminal GST; dsDNA, one strand shown. Summed up: as §1
A further test deals with ETV1 (Homo sapiens, UniProt P50549 1-477). To be noted: protein: recombinant; tags: N-terminal GST; dsDNA, one strand shown. Summed up: as §1
Another test addresses T6, ERF (Homo sapiens, UniProt P50548 1-548).
T6 sequence: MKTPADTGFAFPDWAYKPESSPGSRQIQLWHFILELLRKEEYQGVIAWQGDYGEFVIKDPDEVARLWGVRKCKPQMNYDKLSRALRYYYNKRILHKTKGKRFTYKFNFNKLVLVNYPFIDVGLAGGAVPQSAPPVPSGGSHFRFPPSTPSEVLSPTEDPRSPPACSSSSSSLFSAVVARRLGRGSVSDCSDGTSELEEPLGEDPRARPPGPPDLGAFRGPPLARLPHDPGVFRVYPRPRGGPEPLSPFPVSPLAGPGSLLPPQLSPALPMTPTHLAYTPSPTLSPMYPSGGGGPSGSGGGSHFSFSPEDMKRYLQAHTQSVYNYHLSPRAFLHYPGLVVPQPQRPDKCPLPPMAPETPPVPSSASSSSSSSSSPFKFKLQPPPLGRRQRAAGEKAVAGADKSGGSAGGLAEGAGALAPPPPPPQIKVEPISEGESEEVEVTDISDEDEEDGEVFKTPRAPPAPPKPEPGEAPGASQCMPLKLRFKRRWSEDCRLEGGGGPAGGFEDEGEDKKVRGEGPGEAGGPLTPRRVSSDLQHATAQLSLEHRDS
To be noted: protein: recombinant; tags: N-terminal GST; dsDNA, one strand shown. Summed up:
as §1

For the next test, the target named is T7, ETV3L (Homo sapiens, UniProt Q6ZN32 1-361).
T7 sequence: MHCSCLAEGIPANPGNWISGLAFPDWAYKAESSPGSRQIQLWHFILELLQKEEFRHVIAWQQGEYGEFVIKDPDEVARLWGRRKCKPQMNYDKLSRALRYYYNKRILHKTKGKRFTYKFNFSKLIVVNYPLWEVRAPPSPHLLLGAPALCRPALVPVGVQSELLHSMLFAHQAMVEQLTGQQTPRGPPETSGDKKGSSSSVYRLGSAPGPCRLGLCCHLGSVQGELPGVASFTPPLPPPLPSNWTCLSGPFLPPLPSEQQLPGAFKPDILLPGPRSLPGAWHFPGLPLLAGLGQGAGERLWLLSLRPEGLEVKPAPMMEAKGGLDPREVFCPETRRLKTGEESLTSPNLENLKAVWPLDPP
To be noted: protein: recombinant; tags: N-terminal GST; dsDNA, one strand shown. Summed up: as §1

The next test deals with T8, ETS2 (Homo sapiens, UniProt P15036 1-469).
T8 sequence: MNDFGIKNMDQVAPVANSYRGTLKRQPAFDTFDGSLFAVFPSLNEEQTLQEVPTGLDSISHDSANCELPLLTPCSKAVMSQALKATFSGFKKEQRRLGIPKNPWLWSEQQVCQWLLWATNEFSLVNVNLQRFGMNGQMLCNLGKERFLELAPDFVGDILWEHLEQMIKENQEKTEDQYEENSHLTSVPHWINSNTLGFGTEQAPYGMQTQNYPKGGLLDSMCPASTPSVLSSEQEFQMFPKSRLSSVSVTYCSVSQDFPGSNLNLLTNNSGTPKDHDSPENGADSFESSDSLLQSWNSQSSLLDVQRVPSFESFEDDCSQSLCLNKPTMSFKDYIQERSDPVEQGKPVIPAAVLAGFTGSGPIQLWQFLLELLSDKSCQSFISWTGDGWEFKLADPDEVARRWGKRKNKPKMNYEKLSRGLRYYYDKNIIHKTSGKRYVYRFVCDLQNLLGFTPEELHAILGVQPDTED
To be noted: protein: recombinant; tags: N-terminal GST; dsDNA, one strand shown. An outline of the steps:
as §1

Another test deals with T9, SPDEF (Homo sapiens, UniProt O95238 1-335).
T9 sequence: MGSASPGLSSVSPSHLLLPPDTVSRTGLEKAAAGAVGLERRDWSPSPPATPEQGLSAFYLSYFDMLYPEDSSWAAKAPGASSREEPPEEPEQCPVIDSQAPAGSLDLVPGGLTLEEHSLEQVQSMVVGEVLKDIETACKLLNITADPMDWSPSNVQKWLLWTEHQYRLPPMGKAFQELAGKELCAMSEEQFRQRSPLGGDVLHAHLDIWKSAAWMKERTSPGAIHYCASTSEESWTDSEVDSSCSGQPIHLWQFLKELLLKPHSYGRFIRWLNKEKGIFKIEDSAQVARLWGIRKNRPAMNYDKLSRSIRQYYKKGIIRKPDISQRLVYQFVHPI
To be noted: protein: recombinant; tags: N-terminal GST; dsDNA, one strand shown. An outline of the steps:
as §1

The next test concerns the target T10, ETV7 (Homo sapiens, UniProt Q9Y603 1-341).
T10 sequence: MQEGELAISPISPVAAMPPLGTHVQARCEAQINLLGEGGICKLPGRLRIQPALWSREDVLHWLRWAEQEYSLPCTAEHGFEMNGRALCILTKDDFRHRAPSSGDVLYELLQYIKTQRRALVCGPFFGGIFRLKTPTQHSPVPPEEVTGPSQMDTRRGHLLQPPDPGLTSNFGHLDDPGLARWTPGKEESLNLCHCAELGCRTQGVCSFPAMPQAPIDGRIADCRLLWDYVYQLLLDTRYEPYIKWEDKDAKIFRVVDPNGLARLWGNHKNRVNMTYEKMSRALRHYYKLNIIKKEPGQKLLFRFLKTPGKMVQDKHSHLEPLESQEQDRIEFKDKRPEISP
To be noted: protein: recombinant; tags: N-terminal GST; dsDNA, one strand shown. An outline of the steps:
as §1

In another test the target is T11, ELF5 (Homo sapiens, UniProt Q9UKW6-2 1-255).
T11 sequence: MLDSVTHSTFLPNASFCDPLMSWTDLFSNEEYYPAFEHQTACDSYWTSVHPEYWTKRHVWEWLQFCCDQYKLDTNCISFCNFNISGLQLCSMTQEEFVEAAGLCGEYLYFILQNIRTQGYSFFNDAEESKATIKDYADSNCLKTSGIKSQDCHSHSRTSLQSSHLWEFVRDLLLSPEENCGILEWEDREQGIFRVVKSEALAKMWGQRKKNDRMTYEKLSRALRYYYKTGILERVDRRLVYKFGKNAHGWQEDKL
To be noted: protein: recombinant; tags: N-terminal GST; dsDNA, one strand shown. An outline of the steps:
as §1

A further test has as its target T12, ETV3 (Homo sapiens, UniProt P41162-2 1-143).
T12 sequence: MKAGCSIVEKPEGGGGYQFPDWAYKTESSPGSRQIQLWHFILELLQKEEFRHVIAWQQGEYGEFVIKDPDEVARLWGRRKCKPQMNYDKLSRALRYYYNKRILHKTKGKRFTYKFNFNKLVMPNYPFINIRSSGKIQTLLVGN
To be noted: protein: recombinant; tags: N-terminal GST; dsDNA, one strand shown. Summed up:
as §1

The next test addresses ETV6 (Homo sapiens, UniProt P41212 1-452). To be noted: protein: recombinant; tags: N-terminal GST; dsDNA, one strand shown. An outline of the steps:
as §1

ETV5, sequence (P41161 whole entry): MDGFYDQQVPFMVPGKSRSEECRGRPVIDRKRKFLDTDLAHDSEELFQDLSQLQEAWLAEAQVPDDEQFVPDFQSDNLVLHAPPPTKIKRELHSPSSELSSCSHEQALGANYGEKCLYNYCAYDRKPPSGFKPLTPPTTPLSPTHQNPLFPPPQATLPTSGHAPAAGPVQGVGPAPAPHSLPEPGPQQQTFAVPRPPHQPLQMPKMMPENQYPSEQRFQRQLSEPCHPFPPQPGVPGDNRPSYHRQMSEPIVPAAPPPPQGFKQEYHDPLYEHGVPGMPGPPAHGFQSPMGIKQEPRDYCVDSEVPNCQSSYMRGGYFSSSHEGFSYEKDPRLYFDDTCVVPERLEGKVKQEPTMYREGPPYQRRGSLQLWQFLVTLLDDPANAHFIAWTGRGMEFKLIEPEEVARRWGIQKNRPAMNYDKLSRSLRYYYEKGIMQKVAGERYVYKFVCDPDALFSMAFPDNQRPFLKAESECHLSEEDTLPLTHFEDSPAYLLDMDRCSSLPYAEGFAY
ETV1, sequence (P50549 whole entry): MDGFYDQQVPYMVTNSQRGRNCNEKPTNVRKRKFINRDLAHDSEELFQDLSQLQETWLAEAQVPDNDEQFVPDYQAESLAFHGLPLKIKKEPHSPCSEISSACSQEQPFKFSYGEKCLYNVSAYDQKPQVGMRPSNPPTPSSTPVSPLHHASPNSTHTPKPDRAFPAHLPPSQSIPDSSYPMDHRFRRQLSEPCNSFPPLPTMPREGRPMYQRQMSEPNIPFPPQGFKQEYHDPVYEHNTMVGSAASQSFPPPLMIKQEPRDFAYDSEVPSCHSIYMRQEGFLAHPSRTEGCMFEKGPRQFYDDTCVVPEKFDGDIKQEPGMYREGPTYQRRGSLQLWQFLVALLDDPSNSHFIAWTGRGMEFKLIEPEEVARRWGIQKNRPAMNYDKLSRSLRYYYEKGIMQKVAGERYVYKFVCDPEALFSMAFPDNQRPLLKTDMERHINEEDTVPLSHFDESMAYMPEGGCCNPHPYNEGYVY
ETV6, sequence (P41212 whole entry): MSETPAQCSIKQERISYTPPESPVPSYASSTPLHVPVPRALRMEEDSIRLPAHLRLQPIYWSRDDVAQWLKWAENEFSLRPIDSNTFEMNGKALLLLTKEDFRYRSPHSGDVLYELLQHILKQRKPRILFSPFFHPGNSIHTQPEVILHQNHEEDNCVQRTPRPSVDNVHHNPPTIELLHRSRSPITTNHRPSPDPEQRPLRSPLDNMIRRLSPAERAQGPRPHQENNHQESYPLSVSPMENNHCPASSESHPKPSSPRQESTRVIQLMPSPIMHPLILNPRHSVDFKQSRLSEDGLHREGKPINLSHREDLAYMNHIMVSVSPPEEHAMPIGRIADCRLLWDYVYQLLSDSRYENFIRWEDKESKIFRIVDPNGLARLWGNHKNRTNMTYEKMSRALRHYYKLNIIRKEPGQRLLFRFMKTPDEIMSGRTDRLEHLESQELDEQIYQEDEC
ELF4, sequence (Q99607 whole entry): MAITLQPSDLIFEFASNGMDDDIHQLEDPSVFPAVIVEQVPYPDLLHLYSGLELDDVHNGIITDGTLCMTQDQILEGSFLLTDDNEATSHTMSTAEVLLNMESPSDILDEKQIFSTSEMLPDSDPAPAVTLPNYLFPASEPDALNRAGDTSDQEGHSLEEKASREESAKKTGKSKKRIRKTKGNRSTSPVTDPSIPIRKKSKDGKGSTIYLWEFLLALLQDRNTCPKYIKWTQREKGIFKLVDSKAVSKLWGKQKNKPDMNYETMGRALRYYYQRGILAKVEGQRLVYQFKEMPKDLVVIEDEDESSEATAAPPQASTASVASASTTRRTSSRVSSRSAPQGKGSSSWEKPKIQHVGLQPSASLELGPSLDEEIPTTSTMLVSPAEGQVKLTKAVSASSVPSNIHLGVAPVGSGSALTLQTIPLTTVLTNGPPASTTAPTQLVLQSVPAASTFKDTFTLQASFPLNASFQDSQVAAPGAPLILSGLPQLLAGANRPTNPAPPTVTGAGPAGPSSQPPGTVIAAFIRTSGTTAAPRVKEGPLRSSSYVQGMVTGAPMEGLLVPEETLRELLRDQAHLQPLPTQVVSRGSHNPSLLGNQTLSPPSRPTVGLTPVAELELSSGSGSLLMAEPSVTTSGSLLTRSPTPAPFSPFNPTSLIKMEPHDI
CRX, sequence (O43186 whole entry): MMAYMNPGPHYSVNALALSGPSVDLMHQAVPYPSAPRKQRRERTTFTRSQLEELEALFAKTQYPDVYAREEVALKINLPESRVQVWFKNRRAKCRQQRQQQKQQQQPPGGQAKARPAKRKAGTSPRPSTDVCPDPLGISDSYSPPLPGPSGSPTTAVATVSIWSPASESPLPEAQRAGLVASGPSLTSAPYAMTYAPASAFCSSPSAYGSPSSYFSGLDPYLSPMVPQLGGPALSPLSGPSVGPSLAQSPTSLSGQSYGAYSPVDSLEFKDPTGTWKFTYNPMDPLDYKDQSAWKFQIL
HSF1, sequence (Q00613 whole entry): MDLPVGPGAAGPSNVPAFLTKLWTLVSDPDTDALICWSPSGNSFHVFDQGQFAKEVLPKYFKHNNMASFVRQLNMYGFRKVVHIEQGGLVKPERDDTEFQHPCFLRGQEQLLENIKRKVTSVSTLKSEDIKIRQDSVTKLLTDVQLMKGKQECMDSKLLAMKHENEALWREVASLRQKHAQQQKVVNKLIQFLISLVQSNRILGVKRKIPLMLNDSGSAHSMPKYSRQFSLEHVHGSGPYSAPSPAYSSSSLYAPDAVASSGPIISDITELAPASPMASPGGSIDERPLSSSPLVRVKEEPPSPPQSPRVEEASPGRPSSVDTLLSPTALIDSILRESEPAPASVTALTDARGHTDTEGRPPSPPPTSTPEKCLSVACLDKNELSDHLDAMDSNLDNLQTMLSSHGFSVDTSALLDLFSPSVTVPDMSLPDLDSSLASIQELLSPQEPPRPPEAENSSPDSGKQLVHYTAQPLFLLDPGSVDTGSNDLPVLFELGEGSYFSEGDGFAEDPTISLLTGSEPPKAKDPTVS

Take TTCAGC: the binding signal was 1.25 fold enrichment (6-mer frequency, TF over GST control) with FEV; 1.22 fold enrichment (6-mer frequency, TF over GST control) in the test with ETV5; 1.04 fold enrichment (6-mer frequency, TF over GST control) with HSF1; 1.16 fold enrichment (6-mer frequency, TF over GST control) in the test with SPIC; 1.28 fold enrichment (6-mer frequency, TF over GST control) with ELF4; 1.23 fold enrichment (6-mer frequency, TF over GST control) with ELK4. For the same sequence, the binding signal with ETV2 is 1.14 fold enrichment (6-mer frequency, TF over GST control); with ELF3 it was 1.27 fold enrichment (6-mer frequency, TF over GST control); with CRX it was 1.19 fold enrichment (6-mer frequency, TF over GST control); with ETV1, 1.3 fold enrichment (6-mer frequency, TF over GST control); with ERF, 1.14 fold enrichment (6-mer frequency, TF over GST control); with ETV3L, 1.21 fold enrichment (6-mer frequency, TF over GST control). Moreover, the binding signal in the test with ETS2 is 1.27 fold enrichment (6-mer frequency, TF over GST control); in the test with SPDEF, 1.12 fold enrichment (6-mer frequency, TF over GST control); with ETV7, 1.27 fold enrichment (6-mer frequency, TF over GST control); in the test with ELF5, 1.16 fold enrichment (6-mer frequency, TF over GST control); in the test with ETV3, 1.32 fold enrichment (6-mer frequency, TF over GST control); in the test with ETV6, 1.2 fold enrichment (6-mer frequency, TF over GST control).

The values are drawn from publication PMC7862700, “An all-to-all approach to the identification of sequence-specific readers for epigenetic DNA modifications on cytosine”.
